# Measured values as given in the supplement of paper PMC10037445.
# The full ranking holds about 2,900 compounds; the median of “IRF Lucia reporter activity, fold change vs agonist alone” is about 0.9, and the highest 2% start at about 2.8. Many of the other results were omitted from the sample, so the highest values are more common in it than they were.
# Legend:
# [1] = tested on: RAW-Dual; assay: IRF Lucia reporter activity, fold change vs agonist alone; cytotoxicity flag (confluency mask): cytotoxic (confluency <70% of control); higher = enhanced IRF activity
# Method in brief: (§1)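 RAW-Dual macrophages (50,000 cells/well in DMEM, 384-well plates) received 50 nL of library stock by pin tool, then a PRR agonist 1 h later, and were kept at 37 °C, 5% CO2. After 20 hours, supernatant was read for IRF by QuantiLuc luminescence and for NF-κB by QuantiBlue absorbance at 620 nm. Reporter activity is fold change over agonist-alone wells. Cytotoxic wells had IncuCyte confluency below 70% of agonist controls in both mask sets.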
# [2] = tested on: RAW-Dual; assay: IRF Lucia reporter activity, fold change vs agonist alone; higher = enhanced IRF activity; settings: library stock concentration (final ~1000-fold dilution): 10 mM, agonist: MPLA (TLR4) […]
# Method in brief: as §1
# [3] = tested on: RAW-Dual; assay: IRF Lucia reporter activity, fold change vs agonist alone; cytotoxicity flag (confluency mask): not cytotoxic; higher = enhanced IRF activity
# Method in brief: as §1
# [4] = agonist: 3'3'-cGAMP (STING) 10 ug/mL
# [5] = cytotoxicity flag (confluency mask): cytotoxic (confluency <70% of control)
# [6] = cytotoxicity flag (confluency mask): not cytotoxic
smiles,measurement,setting,value
Cc1ccc(C2OC(CO)C(O)C(O)C2O)cc1Cc1ccc(-c2ccc(F)cc2)s1.Cc1ccc(C2OC(CO)C(O)C(O)C2O)cc1Cc1ccc(-c2ccc(F)cc2)s1.O (centres undefined) (library stock concentration (final ~1000-fold dilution): 10 mM),IRF Lucia reporter activity,[1]; [4],0.0212
same,IRF Lucia reporter activity,[1]; agonist: LPS (TLR4) 0.1 ug/mL,0.026
Cc1ccc(C2OC(CO)C(O)C(O)C2O)cc1Cc1ccc(-c2ccc(F)cc2)s1.Cc1ccc(C2OC(CO)C(O)C(O)C2O)cc1Cc1ccc(-c2ccc(F)cc2)s1.O (centres undefined),IRF Lucia reporter activity,[2]; [5],0.0328
Cc1cc2c(F)c(Oc3ncnn4cc(OCC(C)OC(=O)C(C)N)c(C)c34)ccc2[nH]1 (centres undefined),IRF Lucia reporter activity,[2]; [5],2.88
Cc1cc2c(F)c(Oc3ncnn4cc(OCC(C)OC(=O)C(C)N)c(C)c34)ccc2[nH]1 (centres undefined) (library stock concentration (final ~1000-fold dilution): 10 mM),IRF Lucia reporter activity,[1]; [4],0.967
same,IRF Lucia reporter activity,[1]; agonist: LPS (TLR4) 0.1 ug/mL,2.13
COc1cc2c(Oc3ccc4[nH]c(C)cc4c3F)ncnc2cc1OCCCN1CCCC1.O=C(O)/C=C\C(=O)O,IRF Lucia reporter activity,[2]; [5],2.35
COc1cc2c(Oc3ccc4[nH]c(C)cc4c3F)ncnc2cc1OCCCN1CCCC1.O=C(O)/C=C\C(=O)O (library stock concentration (final ~1000-fold dilution): 10 mM),IRF Lucia reporter activity,[1]; [4],0.783
same,IRF Lucia reporter activity,[1]; agonist: LPS (TLR4) 0.1 ug/mL,1.92
Cc1cc2c(F)c(Oc3ncnn4cc(OCC(C)O)c(C)c34)ccc2[nH]1 (centres undefined) (library stock concentration (final ~1000-fold dilution): 10 mM),IRF Lucia reporter activity,[3]; [4],1.01
same,IRF Lucia reporter activity,[3]; agonist: LPS (TLR4) 0.1 ug/mL,1.75
Cc1cc2c(F)c(Oc3ncnn4cc(OCC(C)O)c(C)c34)ccc2[nH]1 (centres undefined),IRF Lucia reporter activity,[2]; [6],1.93
COS(=O)(=O)[O-].Cc1cc2c3c([n+](C)c4ccc(F)cc4c3c1)-c1cc(F)ccc1N2C (library stock concentration (final ~1000-fold dilution): 10 mM),IRF Lucia reporter activity,[3]; [4],1.39
same,IRF Lucia reporter activity,[3]; agonist: LPS (TLR4) 0.1 ug/mL,1.53
CN1CCN(CCCN2c3ccccc3Sc3ccc(Cl)cc32)CC1.O=C(O)/C=C\C(=O)O.O=C(O)/C=C\C(=O)O (library stock concentration (final ~1000-fold dilution): 10 mM),IRF Lucia reporter activity,[1]; [4],0.64
same,IRF Lucia reporter activity,[1]; agonist: LPS (TLR4) 0.1 ug/mL,0.589
CN1CCN(CCCN2c3ccccc3Sc3ccc(Cl)cc32)CC1.O=C(O)/C=C\C(=O)O.O=C(O)/C=C\C(=O)O,IRF Lucia reporter activity,[2]; [5],0.883
O=C(O)C1OC(Oc2cc3oc(-c4ccccc4)cc(=O)c3c(O)c2O)C(O)C(O)C1O (centres undefined) (library stock concentration (final ~1000-fold dilution): 10 mM),IRF Lucia reporter activity,[3]; [4],0.96
same,IRF Lucia reporter activity,[3]; agonist: LPS (TLR4) 0.1 ug/mL,0.958
O=C(O)C1OC(Oc2cc3oc(-c4ccccc4)cc(=O)c3c(O)c2O)C(O)C(O)C1O (centres undefined),IRF Lucia reporter activity,[2]; [6],1.03
CC(C)OC(=O)C(C)NP(=O)(OCC1OC(n2ccc(=O)[nH]c2=O)C(C)(F)C1O)Oc1ccccc1 (centres undefined) (library stock concentration (final ~1000-fold dilution): 10 mM),IRF Lucia reporter activity,[3]; [4],1.04
same,IRF Lucia reporter activity,[3]; agonist: LPS (TLR4) 0.1 ug/mL,0.731
CC(C)OC(=O)C(C)NP(=O)(OCC1OC(n2ccc(=O)[nH]c2=O)C(C)(F)C1O)Oc1ccccc1 (centres undefined),IRF Lucia reporter activity,[2]; [6],1.04
COc1cc2c(NC3CCN(C(C)C)CC3)nc(N3CCC(F)(F)CC3)nc2cc1OCCCN1CCCC1 (library stock concentration (final ~1000-fold dilution): 10 mM),IRF Lucia reporter activity,[1]; [4],0.849
same,IRF Lucia reporter activity,[1]; agonist: LPS (TLR4) 0.1 ug/mL,4.2
COc1cc2c(NC3CCN(C(C)C)CC3)nc(C3CCCCC3)nc2cc1OCCCN1CCCC1 (library stock concentration (final ~1000-fold dilution): 10 mM),IRF Lucia reporter activity,[1]; [4],0.154
same,IRF Lucia reporter activity,[1]; agonist: LPS (TLR4) 0.1 ug/mL,0.0189
COc1cc2nc(N3CCCC3)nc(NCCCCCN3CCCC3)c2cc1OC,IRF Lucia reporter activity,[2]; [5],0.8
COc1cc2nc(N3CCCC3)nc(NCCCCCN3CCCC3)c2cc1OC (library stock concentration (final ~1000-fold dilution): 10 mM),IRF Lucia reporter activity,[1]; [4],0.313
same,IRF Lucia reporter activity,[1]; agonist: LPS (TLR4) 0.1 ug/mL,2.54
COc1cc2c(NC3CCN(C(C)C)CC3)nc(N3CCC(F)(F)CC3)nc2cc1OCCCN1CCCC1,IRF Lucia reporter activity,[2]; [5],0.652
COc1cc2c(cc1O)CCC1C2CCC2(C)C(O)CCC12 (centres undefined),IRF Lucia reporter activity,[2]; [5],1.31
COc1cc2c(cc1O)CCC1C2CCC2(C)C(O)CCC12 (centres undefined) (library stock concentration (final ~1000-fold dilution): 10 mM),IRF Lucia reporter activity,[1]; [4],0.205
same,IRF Lucia reporter activity,[1]; agonist: LPS (TLR4) 0.1 ug/mL,1.03
O=C(NOCC(O)CO)c1ccc(F)c(F)c1Nc1ccc(I)cc1F (centres undefined),IRF Lucia reporter activity,[2]; [6],3.52
Cc1cc(C(=O)NOCCO)c(Nc2ccc(I)cc2F)n(C)c1=O,IRF Lucia reporter activity,[2]; [6],2.81
Cn1c(=O)c(F)c(Nc2ccc(I)cc2F)c2c(=O)n(CC(O)CO)cnc21 (centres undefined) (library stock concentration (final ~1000-fold dilution): 10 mM),IRF Lucia reporter activity,[3]; [4],0.517
same,IRF Lucia reporter activity,[3]; agonist: LPS (TLR4) 0.1 ug/mL,0.819
Cn1c(=O)c(F)c(Nc2ccc(I)cc2F)c2c(=O)n(CC(O)CO)cnc21 (centres undefined),IRF Lucia reporter activity,[2]; [6],1.23
O=C(NOCC(O)CO)c1cc(Br)c(F)c(F)c1Nc1ccc(I)cc1F (centres undefined),IRF Lucia reporter activity,[2]; [6],2.39
O=C(NOCC1CC1)c1ccc(F)c(F)c1Nc1ccc(I)cc1Cl (library stock concentration (final ~1000-fold dilution): 10 mM),IRF Lucia reporter activity,[3]; [4],0.525
same,IRF Lucia reporter activity,[3]; agonist: LPS (TLR4) 0.1 ug/mL,2.5
O=C(NOCC1CC1)c1ccc(F)c(F)c1Nc1ccc(I)cc1Cl,IRF Lucia reporter activity,[2]; [6],2.05
O=C(NOCCO)c1ccc2cncn2c1Nc1ccc(I)cc1F,IRF Lucia reporter activity,[2]; [6],3.27
